Rows were chosen to be rich in hits. Some 1.6% of all compounds tested hit in one or more screens of this group.
Imprint erasure: induces erasure of genomic imprints in mouse ES cells; mouse ES Peg3-LacZ reporter, beta-gal luminescence, 40 h; Potency, µM (top dose mostly 60.7 µM), most hits filed as activators; 110,000 compounds, 0.02% hits
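Readout: BetaGlo luminescence (5 min, room temp) for LacZ from the normally silent maternal Peg3 allele in female Peg3LacZ-Neo ES cells. Cells 300/well, 40 h, 37C, 5% CO2. Data normalized per plate to negative controls.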
IkB signaling: IkB pathway inhibition in ABC-DLBCL cells | ABC-DLBCL IkBa-CBG/CBR dual luciferase ratio, 4 h; response scale: scaled: untreated 0%, proteasome inhibitor 100% | Potency, µM (series often up to 57.1 µM) | 110,000 compounds, 0.04% hits | AID 445; active means well fitted curve in the direction sought with a large enough effect in the signal ratio, not every such curve was filed as active; inconclusive means small, poorly fitted or top-dose-only effect, or a change in a side signal; the % refers to the signal ratio;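 further: the direction sought is a rising ratio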
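Luminescence ratio of IκBα-fused green versus native red beetle luciferase in OCI-Ly3 cells, 4 h post-doxycycline with compound; red signal alone, scaled from basal (0%) to zero light (-100%), flagged nonspecific or cytotoxic effects.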
p53ts 32C kill: cytotoxicity in p53ts cells at permissive temperature; H1299-p53A138V at 32C, ATP luminescence viability, 24 h; Potency, µM (titrated, usually from 46.1 µM), actives largely listed as cytotoxic; 130,000 compounds, 0.93% hits; AID 924; further: nearly all actives have a fitted effect of over 55% in size
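Cells: H1299 p53ts (A138V), 600/well, pre-incubated 16–30 h at 37C. Cpd up to 46 uM, 24 h, 32C. Readout: ATPlite luminescence, 20 min RT. Normalization: DMSO vs tamoxifen 100 uM. AC50 by Hill equation.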
p53ts 39C kill: cytotoxicity in p53ts cells at nonpermissive temperature; H1299-p53A138V viability at 39C, ATP luminescence, 24 h; Potency, µM (highest dose often 46.1 µM), usual class: cytotoxic; 130,000 compounds, 1.5% hits; further: nearly all actives have a fitted effect of over 55% in size
Large screens that a line does not name were inactive; ! = a repeat was not active. Unless noted, the call rests on the fitted dose curve; in most records, active means well fitted curve in the direction sought with a large enough effect; inconclusive means small, poorly fitted or top-dose-only effect, or another doubt; inactive means no such curve, though single readings can be large; an effect the other way counts as inactive or inconclusive.

CCSc1ncc(Cl)c(C(=O)Nc2c(C(=O)Nc3cccc(C)c3)oc3ccccc23)n1	none
Cc1cc(C(=O)CN2C(=O)c3ccccc3C2=O)c(C)n1Cc1cccs1	p53ts 32C kill inconclusive, p53ts 39C kill inconclusive
Cc1cccc(-c2nc(Cn3c(SCc4cccc(C(F)(F)F)c4)nc4ccncc43)c(C)o2)c1	p53ts 39C kill 10µM
COc1cccc(-c2nnc(NC(=O)c3ccc(S(=O)(=O)N4CC(C)OC(C)C4)cc3)o2)c1 (configuration not stated)	IkB signaling inconclusive, p53ts 39C kill 12.6µM
OC(COc1ccc(Br)cc1)CN1CCOCC1 (configuration not stated)	none
CC(C)(CO)Cc1cc(C(C)(C)C)c(O)c(C(C)(C)C)c1	IkB signaling inconclusive, p53ts 32C kill 20µM, p53ts 39C kill 31.6µM
Cc1ccccc1OCC1CO1 (configuration not stated)	none
O=C(NCCO)c1ccc(Cc2nc3ccccc3[nH]2)cc1	none (no result: Imprint erasure, IkB signaling)
Cc1cc(O)cc(=O)n1Cc1ccco1	none
N[C@H](Cc1cccc(-c2ccccc2CP(=O)(O)O)c1)C(=O)O	none (no result: Imprint erasure)
CC(/C=C/C(=O)NO)=C\[C@@H](C)C(=O)c1ccc(N(C)C)cc1	none (no result: IkB signaling, p53ts 32C kill, p53ts 39C kill)
CCC1CCCCN1S(=O)(=O)c1ccc(C(=O)Nc2nnc(-c3cccs3)o2)cc1 (configuration not stated)	p53ts 39C kill 15.8µM
O=C1C=C(NCCO)C(=O)c2cnccc21	p53ts 32C kill 3.16µM, p53ts 39C kill 3.98µM (no result: IkB signaling)
C[C@@]12CCC(=O)C=C1CC[C@H]1C2[C@@H](O)C[C@]2(C)[C@@H]1CC[C@@]2(O)C(=O)CO (some centres not stated)	none (no result: IkB signaling, p53ts 32C kill, p53ts 39C kill)
Clc1ccccc1-c1ccc2ncnc(N3CCNCC3)c2c1	Imprint erasure 10µM
O=C(O)c1cc(-c2cccs2)nc2cc3c(cc12)OCCO3	p53ts 32C kill inconclusive, p53ts 39C kill 10µM
O=C(NCCN1CCOCC1)c1cc(-c2ccc(O)cc2)on1	none
COc1cccc(NC(=O)Nc2cc(-c3cn4cccnc4n3)ccc2C)c1	p53ts 32C kill inconclusive
Cc1cc(=O)[nH]c(SCC(=O)N2CCC(C(N)=O)CC2)n1	none
C[C@H](O/N=C1/[C@H]2O[C@@H]2[C@@H](O)[C@H]2[C@H]1CCn1c(=O)n(-c3ccccc3)c(=O)n12)c1cn([C@H](CO)Cc2ccccc2)nn1	none (no result: Imprint erasure, IkB signaling)
CCOC(=O)c1sc(NC(=O)c2ccc(C)o2)nc1C	IkB signaling inconclusive, p53ts 32C kill 7.94µM, p53ts 39C kill 7.94µM
O=C(O)c1ccc(COc2ccc(CO)cc2Cl)cc1	IkB signaling inconclusive
O[C@@H](c1cc(-c2ccccc2)nc2c1ccc1ccccc12)[C@@H]1CCCCN1	none (no result: Imprint erasure)
O=C(/C=C\Nc1ccc2c(c1)OCO2)c1ccccn1	IkB signaling inconclusive, p53ts 32C kill 1.58µM, p53ts 39C kill 2.51µM
O=C1C2=CC[C@H]3C(=O)N(C[C@@H]4CCCO4)C(=O)[C@@H]3[C@@H]2[C@H](O)[C@@H]2O[C@H]12	none (no result: Imprint erasure, IkB signaling)
COc1ccc(CCNc2oc(COc3ccc(Cl)cc3)nc2C#N)cc1OC	IkB signaling inconclusive, p53ts 32C kill 22µM, p53ts 39C kill inconclusive
CC1=CC(C)(C)Nc2ccc(OC(=O)c3ccco3)cc21	IkB signaling inconclusive, p53ts 32C kill inconclusive, p53ts 39C kill inconclusive
Cc1nc2cc(NC(=O)N3c4ccccc4CC3C)ccc2n1C (configuration not stated)	p53ts 32C kill 6.31µM, p53ts 39C kill 5.01µM
COC(=O)CC[C@@H](C)[C@H]1CC[C@H]2[C@H]3CC[C@H]4C[C@@H]5CC[C@@]4(C)C3(O5)[C@@H](Br)[C@@H](Br)[C@@]12C	none (no result: Imprint erasure)
COc1ccc(OCc2cccc(C(=O)O)c2)cc1	IkB signaling inconclusive, p53ts 32C kill 6.31µM, p53ts 39C kill 5.01µM
CC1=CC(C)(C)Nc2ccc(OC(=O)CN3C(=O)CCC3=O)cc21	p53ts 32C kill inconclusive, p53ts 39C kill 15.8µM (no result: Imprint erasure, IkB signaling)
C[C@@H](NCCc1ccc(O)cc1)[C@@H](O)c1ccc(O)cc1	none (no result: IkB signaling, p53ts 32C kill, p53ts 39C kill)
CCOc1ccc(OCc2cccc(C(=O)O)c2)cc1	IkB signaling inconclusive, p53ts 32C kill 2.51µM, p53ts 39C kill 2µM
CCOc1ccc(-c2oc3cc(Cl)ccc3c(=O)c2O)cc1OC	p53ts 39C kill 7.94µM
Cc1cc(N2CCN(C)CC2)nc2ccc(NC(=O)c3ccc(C(C)(C)C)cc3)cc12	IkB signaling inconclusive, p53ts 32C kill 15.8µM, p53ts 39C kill 20µM
COc1ccc(CNC(=O)Nc2cccc(C)c2)cc1	none
Cc1cnc(NC(=O)CSc2nnc(COc3c(C)cccc3C)o2)s1	none
Cc1cc(-c2ccc(N=Nc3cc(S(=O)(=O)O)c4ccccc4c3N)c(C)c2)ccc1N=Nc1cc(S(=O)(=O)O)c2ccccc2c1N	none
O=C(/C=C/N1CCOCC1)c1coc2ccccc12	p53ts 32C kill 15.8µM, p53ts 39C kill inconclusive (no result: Imprint erasure, IkB signaling)
Cc1ccc2nc(/C(C#N)=C/c3ccc(-c4ccc(F)cc4F)o3)[nH]c2c1	IkB signaling inconclusive, p53ts 32C kill 6.3µM, p53ts 39C kill 5µM
CCC1CCCCN1CCCNC(=O)c1cc2c(=O)n(CC)c3ccccc3c2s1 (configuration not stated)	none
Cc1cnc(NC(=O)CSc2nnc(-c3ccccc3)o2)s1	IkB signaling inconclusive, p53ts 32C kill inconclusive, p53ts 39C kill 10µM
CC1=CC(=O)C2=C(C)CC[C@@H]3[C@H](OC(=O)[C@H]3C)[C@H]12	none (no result: Imprint erasure, p53ts 32C kill, p53ts 39C kill)
COc1ccc(-c2cn3cccnc3n2)cc1NC(=O)Nc1cc(C)ccc1C	IkB signaling inconclusive, p53ts 32C kill 16µM, p53ts 39C kill inconclusive
O=C(c1cc(-c2cccc(O)c2)on1)N1CCOCC1	p53ts 32C kill 10µM, p53ts 39C kill inconclusive
c1c2c(cc3sc(N4CCOCC4)nc13)OCCO2	IkB signaling inconclusive, p53ts 32C kill 3.16µM, p53ts 39C kill 5.01µM
O=C(O)/C=C\C(=O)Nc1ccccn1	none
C#C[C@]1(O)CC[C@H]2[C@H]3CCC4=Cc5oncc5C[C@]4(C)[C@@H]3CC[C@]21C	IkB signaling inconclusive (no result: p53ts 32C kill, p53ts 39C kill)
Cc1ccc(-c2cn3cccnc3n2)cc1NC(=O)Nc1ccc(F)cc1	none
O=C(O)c1cc(S(=O)(=O)Nc2cccc(F)c2)ccc1Cl	none (no result: Imprint erasure, IkB signaling)
CCOC(=O)OCC1OC(C#Cc2ccccc2)C=CC1Oc1cccc(N(C)C)c1 (configuration not stated)	none (no result: Imprint erasure, IkB signaling)
C1CCOC1	none
CSc1ncnc2c1ncn2CC(=O)[C@H]1CC[C@H]2[C@H]3CCC4=CC(=O)CC[C@@]4(C)[C@@H]3CC[C@@]12C	IkB signaling inconclusive
CCCCN(C)CCNC(=O)c1cc(-c2ccc(Cl)s2)nc2ccccc12	IkB signaling inconclusive, p53ts 39C kill 12.6µM
COc1ccc(C(=O)Nc2cc(OC)nc(OC)n2)cc1	p53ts 32C kill 16µM, p53ts 39C kill 10µM (no result: Imprint erasure, IkB signaling)
Cc1ccc(-c2nnc(SCC(=O)Nc3ccccc3F)o2)cc1	IkB signaling inconclusive, p53ts 32C kill 5.01µM, p53ts 39C kill 2.51µM
CCCn1c(Nc2nc3ccccc3n2C)nc2ccccc21	IkB signaling inconclusive, p53ts 32C kill inconclusive, p53ts 39C kill 10µM
O=C1c2[nH]nc(-c3ccccc3O)c2C(c2ccc(Cl)cc2)N1CCc1ccccc1 (configuration not stated)	IkB signaling inconclusive, p53ts 32C kill 20µM, p53ts 39C kill inconclusive
COc1ccc(-c2coc3cc(O[C@@H]4O[C@@H](CO)[C@@H](O)[C@@H](O)[C@H]4O)cc(O)c3c2=O)cc1	none (no result: Imprint erasure, p53ts 32C kill, p53ts 39C kill)

Source: PubChem
